The test concerns Cytotoxicity. In words: STAT3 blockade with qPCR and toxicity readouts – cell-based, STAT1 panel, cytotoxicity, late-stage follow-up (AID 2078). The settings on record: cell reporter assay; series mostly up to 55.7 µM. (In qPCR the cycle at which signal appears reflects the starting amount.)

Calls of active or inactive are those of the source. The rule behind the calls is not given here.

For the compound `c1ccc(CC2CCN(c3ncnc4sccc34)CC2)cc1`, the outcome was inactive.

For the origin of these results see PubChem BioAssay AID2078 (The Scripps Research Institute Molecular Screening Center, 2009).
